Screening results as filed in PubChem BioAssay.
In the library only some 5.5% were active in any assay of this set; here they are far more common.
BCR signal inh: qHTS Assay to Find Inhibitors of Chronic Active B-Cell Receptor Signaling; 340,000 tested, 0.05% active; ABC-DLBCL IkBa-CBG/CBR reporter, luminescence ratio, 4 h; Potency, µM (highest dose often 46.1 µM), without a hit: at the highest dose activity change, negative = inhibition, actives largely listed as inhibitors; AID 493014, 2011; active = well fitted inhibition curve with a large enough effect in the signal ratio, with a control signal flat, not every such curve was filed as active; inconclusive = small, poorly fitted or top-dose-only effect, or effect the other way, or a change in a side signal; the % refers to the signal ratio;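 also: plate controls were basal doxycycline-induced cells for no effect and cells given 10 µM MG132 for full effect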
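TMD8 human ABC-DLBCL cells with doxycycline-inducible IκBα–green luciferase fusion and unfused red luciferase, in 0.5% FBS medium; compounds up to 46 uM, 4 h at 37C. Green/red luminescence ratio, filter-overlap corrected, fitted to concentration-response curves.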
Gal4-VP16 FLuc: VP16 counterscreen qHTS for inhibitors of ROR gamma transcriptional activity; Drosophila S2 Gal4-VP16 UAS-luciferase, luminescence, 20 h; Potency, µM (titrated, usually from 53.6 µM), inactives show at the highest dose activity, negative = inhibition, actives largely listed as inhibitors; 310,000 tested, 3.5% active; AID 2546, 2010;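 also: Gal4-VP16 expression switched on by copper sulfate through the metallothionein promoter; % is scaled to controls: 0 for no effect and ±100 for the full control effect; nearly all actives have a fitted effect of over 50% in size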
RORgamma inh: qHTS for inhibitors of ROR gamma transcriptional activity | Nuclear receptor ROR-gamma (Mus musculus), P51450 | Drosophila S2 Gal4-RORgamma UAS-luciferase reporter, 20 h | Potency, µM (highest dose often 53.6 µM), for the others: at the highest dose activity change, negative = inhibition, most hits filed as inhibitors | 310,000 tested, 5.4% active | AID 2551, 2010; also: % is scaled to controls: 0 for no effect and ±100 for the full control effect; nearly all actives have a fitted effect of over 60% in size
Target sequence (P51450 whole entry, looked up, the tested form may be a part): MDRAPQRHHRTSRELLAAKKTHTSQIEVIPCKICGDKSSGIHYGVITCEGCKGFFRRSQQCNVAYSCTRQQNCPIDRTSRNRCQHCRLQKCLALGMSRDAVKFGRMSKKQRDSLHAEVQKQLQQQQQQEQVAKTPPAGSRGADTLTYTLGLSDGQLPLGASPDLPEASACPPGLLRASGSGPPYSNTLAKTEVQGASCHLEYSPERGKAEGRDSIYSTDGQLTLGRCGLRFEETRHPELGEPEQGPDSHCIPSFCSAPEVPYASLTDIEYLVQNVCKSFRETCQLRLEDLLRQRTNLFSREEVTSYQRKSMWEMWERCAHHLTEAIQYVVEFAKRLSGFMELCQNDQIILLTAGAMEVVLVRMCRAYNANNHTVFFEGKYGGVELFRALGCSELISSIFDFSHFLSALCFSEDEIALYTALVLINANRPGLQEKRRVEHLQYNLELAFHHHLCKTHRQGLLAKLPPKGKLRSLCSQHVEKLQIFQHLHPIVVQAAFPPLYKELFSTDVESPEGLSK
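Luciferase reporter read in Schneider cells carrying Gal4-RORγ (mouse) and UAS-Photinus luciferase; cells given compound 1 h before 700 uM copper sulfate induction, then incubated 20 h at ambient temperature.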
uPA generation: qHTS for Inhibitors of Cell Surface uPA Generation | AID 540303, 2011 | cell surface uPA generation assay, qHTS | 330,000 tested, 0.31% active | Potency, µM (highest dose often 38.3 µM), for inactives: top-dose activity change, negative = inhibition, actives largely listed as inhibitors; active = well fitted inhibition curve with a large enough effect; inconclusive = small, poorly fitted or top-dose-only effect; inactive = no such curve, though single readings can be large or run the other way; tested in mouse RAW 264.7 cells; also: % is scaled to controls: 0 for no effect and ±100 for the full control effect; nearly all actives have a fitted effect of over 55% in size
a7 integrin act: qHTS for Activators of Integrin-Mediated Alleviation for Muscular Dystrophy. alpha7betagal myoblasts, beta-gal FDG fluorescence, 48 h. 350,000 tested, 0.064% active. Potency, µM (doses to about 38.3 µM), without a hit: top-dose activation, most hits filed as activators;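 also: 100% = response of the positive control SU9516; nearly all actives have a fitted effect of over 60% in size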
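alpha7betagal+/- myoblasts (passage 13, 250/well) treated 48 h at 37C with compounds at 1:260 dilution of DMSO stock. Lysed, then beta-galactosidase activity read as FDG fluorescence (ex 480/em 540) after 30 min, with pre-read for autofluorescence.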
Mito fusion act: qHTS Assay for Small Molecule Inhibitors of Mitochondrial Division or Activators of Mitochondrial Fusion. S. cerevisiae fusion-defective mutant growth rescue, CellTiterGlo 48 h. Potency, µM (titrated, usually from 46.1 µM), without a hit: top-dose growth rescue (activation), hits mostly activators. 320,000 tested, 0.23% active. AID 485298, 2010; also: % of control where 0% means no effect; nearly all actives have a fitted effect of over 45% in size
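Growth-rescue viability read-out: after 48 h at the non-permissive 37C in glycerol/ethanol YPEG, yeast mitochondrial fusion mutants are measured by CellTiterGlo luminescence; compounds (23 nl pinned per well) restoring growth score as division inhibitors or fusion activators.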
An asterisk follows results filed as active; ? = inconclusive; . = no result shown; [ ] = dose if it differs, or a comment. Unless noted, calls follow the shape of the dose curve; as a rule, active = well fitted curve in the direction sought with a large enough effect; inconclusive = small, poorly fitted or top-dose-only effect, or another doubt; inactive = no such curve, though single readings can be large; an effect the other way counts as inactive or inconclusive. Potency is read from the fitted curve at half-maximal effect.

SMILES	BCR signal inh	Gal4-VP16 FLuc	RORgamma inh	uPA generation	a7 integrin act	Mito fusion act
N=C1/C(=C/c2cccn2Cc2ccc(F)cc2)C(=O)N=C2SC=CN12	9.5%	-14.3%	10µM*	-11.2%	2.1%	0.4%
CCCCCc1ccc(-c2ccc(/C=C/C(=O)O)cc2)nc1	?	?	-38.3%[10 µM]	?	7.0%	12.6µM*
COc1cc(/C=C2/NC(=O)N(Cc3ccccc3F)C2=O)ccc1O	?	-1.0%	6.7%	-9.6%	3.2%	-4.5%
CCC(C)(C)NC(=O)C1CCCN(S(=O)(=O)c2ccc3c(c2)CC(C)N3C(=O)C2CC2)C1 (centres undefined)	5.4%	-4.6%	-9.6%	7.7%	19.6%	11.2µM*
COc1ccc(NC(=S)NC(=O)c2cccnc2)cc1	-3.9%	?	11.2µM*	-0.6%	1.9%	-13.6%
CC1(C(=O)NCc2ccc(Cl)c(Cl)c2)Oc2cccnc2NC1=O (centres undefined)	-23.5%	-1.8%	1.4%	1.9%	1.1%	-0.2%
COc1cc(NC(=S)N2CCc3ccccc3C2)cc(OC)c1	7.2%	?	14.1µM*	2.6%	-19.2%	-8.2%
CN(C)S(=O)(=O)c1cccc(NC(=S)N/N=C/c2cccc(O)c2)c1	?	?	8.91µM*	9.2%	-4.5%	-0.6%
CC(C)CC(=O)NC(=S)Nc1ccc(N2CCOCC2)c(Cl)c1	?	?	7.94µM*	-1.0%	-15.7%	17.0%
CCN(Cc1ccccc1)c1ccc(/C=N/NC(=O)c2cccc(S(=O)(=O)N3CCOCC3)c2)cc1	0.6%	7.94µM*	6.31µM*	-5.2%	-32.0%	-3.1%
Clc1ccc(-c2c[n+](Cc3ccc(Cl)cc3Cl)c3n2CCCCC3)cc1	?	11.2µM*	-40.0%	?	41.5%	-4.2%
Cc1cc(C(F)(F)F)nn1CC(=O)NNC(=S)Nc1cccc(Cl)c1	15.1%	?	11.2µM*	.	8.1%[7.66 µM]	-1.0%
CCOC(=O)CS(=O)(=O)c1nc(-c2ccccc2)cc(C(F)(F)F)n1	?	5.01µM*	2.82µM*	-10.1%	-59.3%	-9.4%
COC(=O)C1=C(C)NC(C)=C([N+](=O)[O-])C1c1ccccc1C(F)(F)F (centres undefined)	?	0.1%	19.5%	-10.5%	.	13µM*
COc1cccc(CC(NC(C)=O)C(=O)NC2CCN(C(=O)C3CC3)CC2)c1OC (centres undefined)	-5.1%	-10.1%	-3.9%	5.0%	0.0%	0.0%
N/C(Cc1cccc2ccccc12)=N\OC(=O)c1ccccc1F	0.7%	-0.1%	5.8%	0.1%	13.7%	-2.3%
Cc1ccccc1C(=O)Nc1cccc(NC(=S)NC(=O)c2cccs2)c1	?	?	?	19.5%	-12.7%	-4.9%
Cc1ccc(S(=O)(=O)NCC(=O)NCC(=O)OC(C(=O)NC(N)=O)C(C)C)cc1C (centres undefined)	-1.2%	-1.4%	-4.6%	3.5%	-30.7%	2.6%
CCOC(=O)c1ccn(CSc2c(F)c(F)cc(F)c2F)n1	-1.3%	.	.	1.0%	-19.4%	7.3%
CCCCn1c(SCC(=O)NC2CC(C)(C)NC(C)(C)C2)nc2cc(S(N)(=O)=O)ccc21	-1.6%	-7.9%	-6.5%	0.9%	14.2%	0.1%
C=COC(=O)/C=C/C	.	7.3%	2.3%	.	.	.
COc1ccc(OC)c(NC(=S)N2c3ccccc3CC2C)c1 (centres undefined)	4.6%	-0.5%	36.3%	-2.0%	20.7%	1.5%
CCc1ccc(CNC(=O)c2cc3c(C)nc4ccccc4c3o2)cc1	?	17.8µM*	27.1%	?	1.0%	16.1%
CCCCOc1cccc(OCC(=O)Nc2nc3ccccc3[nH]2)c1	-1.3%	?	15.8µM*	-2.0%	14.3%	?
CCN1C(=O)c2cccc3c(S(=O)(=O)Nc4ccc(OC)cc4OC)ccc1c23	2.3%	17.8µM*	?	-0.6%	14.0%	0.4%
